Data on 13 compounds can be found in PubChem BioAssay (NCI).

What all share (test): NCI-60 one-dose screen, 48 h (100 = growth as untreated, 0 = no growth, -100 = all killed)
Details in all cases: 10 µM

For assay [1], the system named is DU-145 prostate.
The subject of assay [2] is K-562 leukemia.
Assay [3] has as its system MALME-3M melanoma.
In assay [4] the test system is MDA-MB-231 breast.
The subject of assay [5] is SF-268 CNS.
For assay [6], the system named is SF-295 CNS.
For assay [7], the system named is SF-539 CNS.
The test system of assay [8] is UACC-257 melanoma.
For assay [9], the system named is M14 melanoma.

Molecules are shown by their SMILES. Compounds without any hit were thinned out: in the full panel of roughly 83,000, 20% have a hit.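 Step 1: grow cells in 96-well plates. Step 2: add test compound at a single concentration. Step 3: incubate 48 h. Step 4: record percent growth.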 Active and inactive are the calls of the source. Rule for the calls: active = growth percent below 10; inactive = the rest.

As to `O=C(Cn1nc(-c2ccccc2)ccc1=O)NNC(=S)NC1CCCCC1`, the growth is 117% (inactive) in assay [1]; 90.4% (inactive) in assay [2]; 105% (inactive) in assay [3]; 109% (inactive) in assay [4]; 113% (inactive) in assay [5]; 101% (inactive) in assay [6]. Also, the growth in [7] is 97.3% (inactive); in assay [8] it was 111% (inactive); in [9] it was 122% (inactive).

As for `O=S(=O)(Nc1ncccn1)c1ccc(-n2c(-c3ccc(Br)cc3)nc(-c3ccccc3)c2-c2ccccc2)cc1`, the growth is 58.3% (inactive) in assay [1]; 44% (inactive) in assay [2]; 74.6% (inactive) in assay [3]; 51.3% (inactive) in assay [4]; 32.5% (inactive) in assay [5]; 8.26% (active) in [6]. In addition, the growth is 55.8% (inactive) in assay [7], 59.4% (inactive) in [8] and 38.4% (inactive) in assay [9].

For `Cc1noc2c(Cc3ccc([N+](=O)[O-])cc3)nn(CC(=O)N/N=C/c3ccc(Cl)cc3)c(=O)c12`, the growth in assay [1] was 61.6% (inactive); in [2], 72.8% (inactive); in assay [3], 36.9% (inactive); in assay [4], 4.43% (active); in [5], 23.5% (inactive); in assay [6], 70.1% (inactive). For the same compound, the growth in assay [7] was 8.2% (active); in assay [8], 81% (inactive); in [9], 68.1% (inactive).

Consider `CC(C)C1=C[C@@]23CC[C@@H]4[C@](C)(CCC[C@]4(C)C(=O)NCc4ccccc4)[C@H]2C[C@@H]1[C@H]1C(=O)OC(=O)[C@H]13`, for which the growth in assay [1] is 55.3% (inactive); in assay [2] it was 21.5% (inactive); in [3] it was 87% (inactive); in assay [4], 77.1% (inactive); in [5], 46.6% (inactive); in [6] it was 17.8% (inactive). Moreover, the growth in assay [7] was 63.2% (inactive); in assay [8] it was 82.1% (inactive); in [9], 54.3% (inactive).

In the case of `COc1ccc(C(=O)/C=C/c2cc(C(F)(F)F)cc(C(F)(F)F)c2)cc1S(N)(=O)=O`, the growth is -41.4% (active) in assay [1]; 8.85% (active) in assay [2]; -94.7% (active) in assay [3]; -77.8% (active) in [4]; 6.18% (active) in assay [5]; -86% (active) in assay [6]. In addition, the values for the growth in [7], in [8] and in [9] were -98.4% (active), -55.5% (active) and -75.8% (active), respectively.

Turning to `CCCn1c(=O)c2[nH]c(-c3ccc(OCc4nc5ccc(C(F)(F)F)cc5[nH]4)cc3)nc2n(CCC)c1=O`, the growth was 58.3% (inactive) in assay [1]; 34.9% (inactive) in [2]; 14.2% (inactive) in [3]; 11.1% (inactive) in assay [4]; 57.2% (inactive) in assay [5]; 38.8% (inactive) in [6]. For the same compound, the results for the growth in assay [7], in assay [8] and in assay [9] were 1.94% (active), 65.5% (inactive) and 59.5% (inactive), respectively.

As for `O=C(NO)c1ccc(CNC(=O)[C@H]2Cc3c([nH]c4ccccc34)[C@H](c3ccc(Cl)cc3)N2)cc1`, the growth in assay [1] is 10.7% (inactive); in [2], 9.83% (active); in [3], 6.92% (active); in [4], -11.1% (active); in assay [5], 22.6% (inactive); in assay [6] it was -17.4% (active). Also, the growth is 2.84% (active) in assay [7], 15.1% (inactive) in assay [8] and 23% (inactive) in assay [9].

Take `COc1ccc(OC)c(-c2cc(-c3c[nH]c4ccccc34)nc(N)c2C#N)c1`: the growth was 13% (inactive) in assay [1]; 8.61% (active) in assay [2]; -3.02% (active) in assay [3]; 12.8% (inactive) in assay [4]; 9.75% (active) in assay [5]; -69.4% (active) in assay [6]. For the same compound, the growth was -60.3% (active) in [7], 22.4% (inactive) in assay [8] and -8.47% (active) in [9].

`CN1C(=O)N(C)C2SC(N/N=C/c3ccccc3F)=NC21` (configuration not stated): the growth is 94.7% (inactive) in [1]; 17.2% (inactive) in assay [2]; 59.4% (inactive) in assay [3]; 50.2% (inactive) in assay [4]; 78.7% (inactive) in assay [5]; 62% (inactive) in [6]. For the same compound, the results for the growth in [7], in assay [8] and in assay [9] were 54.3% (inactive), 82.7% (inactive) and 36.5% (inactive), respectively.

Regarding `CCNCCCn1c2c(c3cc(OC)c(OC)cc3c1=O)C(=O)c1cc3c(nc1-2)OCO3`, the growth in assay [1] was 12.1% (inactive); in assay [2] it was -18.2% (active); in assay [3] it was -93.5% (active); in assay [4], -91.6% (active); in assay [5] it was 8.1% (active); in assay [6], 4.2% (active). The growth in [7] was -44.1% (active); in [8], 45.4% (inactive); in assay [9] it was 0.853% (active).

For the compound `COC1=C[C@]23CCC(=O)N2CCc2cc4c(cc2[C@@H]3[C@@H]1OC(=O)CCCC(C)C)OCO4`, the growth in [1] was 84.2% (inactive); in [2] it was 17.6% (inactive); in [3], 4.86% (active); in assay [4] it was 98.5% (inactive); in assay [5] it was 133% (inactive); in assay [6], 69.9% (inactive). The growth in assay [7] was 11.3% (inactive); in assay [8] it was 78.9% (inactive); in assay [9], 57.1% (inactive).

`COc1ccc(-c2cc(-c3cc(C(=O)c4ccccc4)n4ccc(C)cc34)nc(N)c2C#N)cc1`: the growth in assay [1] is 77.9% (inactive); in assay [2] it was 88.3% (inactive); in assay [3], 50.8% (inactive); in assay [4], 34.4% (inactive); in [5], 41.2% (inactive); in assay [6], 45.2% (inactive). In addition, the figures for the growth in assay [7], in assay [8] and in assay [9] were 7.52% (active), 84.4% (inactive) and 79.8% (inactive), respectively.

In the case of `COc1cc2c3c(n(CCCNCCO)c(=O)c2cc1OC)-c1nc2c(cc1C3=O)OCO2`, the growth in [1] was 6.05% (active); in [2], 10.7% (inactive); in [3] it was 46.7% (inactive); in assay [4], 1.28% (active); in assay [5], 19.1% (inactive); in [6] it was -8.95% (active). Besides, the growth in [7] was -57.1% (active); in [8], 80.2% (inactive); in assay [9] it was 23.7% (inactive).
